Here are results for 1 sequence from article PMC7862700, “An all-to-all approach to the identification of sequence-specific readers for epigenetic DNA modifications on cytosine”.

Common to all, as to test: DAPPL (digital affinity profiling via proximity ligation, sequencing); 10 mM Tris-HCl pH 7.5, 50 mM NaCl, 1 mM DTT, 4% glycerol, room temperature, 30 min; GST-TFs on glutathione beads, 16-mer random dsDNA library, 0.1% formaldehyde crosslink after washing; high values mean tight binding
Conditions in all cases: protein: recombinant; tags: N-terminal GST; dsDNA, one strand shown

Experiment [1] deals with T1, FLI1 (Homo sapiens, UniProt Q01543 1-452).
T1 sequence: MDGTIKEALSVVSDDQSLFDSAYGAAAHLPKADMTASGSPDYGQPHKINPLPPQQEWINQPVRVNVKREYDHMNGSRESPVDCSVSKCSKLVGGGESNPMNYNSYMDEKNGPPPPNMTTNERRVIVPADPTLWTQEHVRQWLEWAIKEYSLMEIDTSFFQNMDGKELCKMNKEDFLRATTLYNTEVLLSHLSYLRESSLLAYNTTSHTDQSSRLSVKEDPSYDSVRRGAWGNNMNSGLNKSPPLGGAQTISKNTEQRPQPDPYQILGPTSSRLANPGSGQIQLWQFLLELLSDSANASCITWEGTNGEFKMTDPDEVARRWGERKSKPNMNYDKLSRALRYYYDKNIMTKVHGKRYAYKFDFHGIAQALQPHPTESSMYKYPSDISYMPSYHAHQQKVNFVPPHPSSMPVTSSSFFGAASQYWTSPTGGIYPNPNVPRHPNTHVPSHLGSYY
The method in brief:
(§1)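 Each value of binding signal is a hexamer's read frequency for a factor divided by the same hexamer's frequency in the tag-only sample. Barcoded, bead-captured GST fusions of human transcription factors made in yeast were pooled with that sample and incubated with 200 nmole of a random double-stranded 16-mer DNA library in Tris/NaCl/DTT/glycerol buffer at room temperature for 30 min. Washing, 0.1% formaldehyde crosslinking, proximity ligation, PCR and Illumina NextSeq500 sequencing followed.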

Experiment [2] has as its target T2, ELK1 (Homo sapiens, UniProt P19419 1-428).
T2 sequence: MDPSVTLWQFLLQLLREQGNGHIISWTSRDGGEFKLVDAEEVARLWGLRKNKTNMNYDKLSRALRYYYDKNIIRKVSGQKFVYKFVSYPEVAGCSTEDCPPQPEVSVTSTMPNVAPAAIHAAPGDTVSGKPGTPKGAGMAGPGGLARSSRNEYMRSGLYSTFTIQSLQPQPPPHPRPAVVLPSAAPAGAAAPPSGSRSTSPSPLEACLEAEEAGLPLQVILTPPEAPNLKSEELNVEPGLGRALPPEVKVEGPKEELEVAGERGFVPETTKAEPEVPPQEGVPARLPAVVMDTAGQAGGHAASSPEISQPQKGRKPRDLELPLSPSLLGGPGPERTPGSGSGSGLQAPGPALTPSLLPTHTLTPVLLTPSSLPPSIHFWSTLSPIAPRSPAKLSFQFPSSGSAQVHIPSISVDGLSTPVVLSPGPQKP
The method in brief: as §1

The target in experiment [3] is T3, ERG (Homo sapiens, UniProt P11308 1-479).
T3 sequence: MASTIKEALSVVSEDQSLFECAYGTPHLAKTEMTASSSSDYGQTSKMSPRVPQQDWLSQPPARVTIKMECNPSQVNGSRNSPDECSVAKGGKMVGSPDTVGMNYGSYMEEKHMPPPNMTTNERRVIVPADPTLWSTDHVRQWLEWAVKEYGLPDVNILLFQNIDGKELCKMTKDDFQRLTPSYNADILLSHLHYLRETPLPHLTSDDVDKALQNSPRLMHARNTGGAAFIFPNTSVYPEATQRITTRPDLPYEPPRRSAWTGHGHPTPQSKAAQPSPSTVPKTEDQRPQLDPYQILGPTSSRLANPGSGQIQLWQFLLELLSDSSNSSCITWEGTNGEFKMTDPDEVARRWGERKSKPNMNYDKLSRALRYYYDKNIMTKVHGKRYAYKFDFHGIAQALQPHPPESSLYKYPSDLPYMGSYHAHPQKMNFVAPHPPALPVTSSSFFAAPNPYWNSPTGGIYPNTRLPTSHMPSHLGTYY
The method in brief: as §1

For experiment [4], the target named is ELF1 (Homo sapiens, UniProt P32519 1-619). The method in brief:
as §1

Experiment [5] addresses T4, EHF (Homo sapiens, UniProt Q9NZC4 1-300).
T4 sequence: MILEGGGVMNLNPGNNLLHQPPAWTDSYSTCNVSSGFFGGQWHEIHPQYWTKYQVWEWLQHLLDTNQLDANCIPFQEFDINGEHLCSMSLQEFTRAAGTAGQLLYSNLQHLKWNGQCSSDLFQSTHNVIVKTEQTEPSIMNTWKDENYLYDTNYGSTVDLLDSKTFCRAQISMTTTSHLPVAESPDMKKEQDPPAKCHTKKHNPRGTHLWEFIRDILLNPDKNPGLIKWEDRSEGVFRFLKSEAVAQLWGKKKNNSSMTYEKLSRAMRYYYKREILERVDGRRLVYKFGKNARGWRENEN
The method in brief: as §1

For experiment [6], the target named is SPI1 (Homo sapiens, UniProt P17947 1-270). The gist of the method: as §1
Experiment [7] addresses T5, ELK3 (Homo sapiens, UniProt P41970 1-407).
T5 sequence: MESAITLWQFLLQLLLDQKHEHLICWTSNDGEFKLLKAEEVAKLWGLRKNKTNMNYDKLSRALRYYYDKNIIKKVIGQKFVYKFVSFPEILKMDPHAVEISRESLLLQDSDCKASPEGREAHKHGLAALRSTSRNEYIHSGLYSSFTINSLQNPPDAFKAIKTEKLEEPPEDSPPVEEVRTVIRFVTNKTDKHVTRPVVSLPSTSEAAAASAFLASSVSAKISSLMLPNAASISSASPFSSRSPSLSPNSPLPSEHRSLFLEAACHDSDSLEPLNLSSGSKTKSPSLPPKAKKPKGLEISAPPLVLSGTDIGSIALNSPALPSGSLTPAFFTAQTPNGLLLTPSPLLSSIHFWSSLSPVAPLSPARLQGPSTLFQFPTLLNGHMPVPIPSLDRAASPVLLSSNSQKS
The method in brief: as §1

In experiment [8] the target is ELF4 (Homo sapiens, UniProt Q99607 1-663). The method in brief: as §1
In experiment [9] the target is T6, ETV2 (Homo sapiens, UniProt O00321 1-342).
T6 sequence: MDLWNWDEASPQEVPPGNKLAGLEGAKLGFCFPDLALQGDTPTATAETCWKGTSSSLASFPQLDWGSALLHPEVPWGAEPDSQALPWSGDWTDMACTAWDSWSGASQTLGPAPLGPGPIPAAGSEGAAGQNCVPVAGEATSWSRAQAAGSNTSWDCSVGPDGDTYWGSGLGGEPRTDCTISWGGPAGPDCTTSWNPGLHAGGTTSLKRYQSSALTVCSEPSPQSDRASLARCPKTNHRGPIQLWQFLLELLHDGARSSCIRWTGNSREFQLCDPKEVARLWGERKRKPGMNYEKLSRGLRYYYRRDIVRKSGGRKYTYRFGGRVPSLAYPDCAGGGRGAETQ
The method in brief:
as §1

The target of experiment [10] is T7, ETV3L (Homo sapiens, UniProt Q6ZN32 1-361).
T7 sequence: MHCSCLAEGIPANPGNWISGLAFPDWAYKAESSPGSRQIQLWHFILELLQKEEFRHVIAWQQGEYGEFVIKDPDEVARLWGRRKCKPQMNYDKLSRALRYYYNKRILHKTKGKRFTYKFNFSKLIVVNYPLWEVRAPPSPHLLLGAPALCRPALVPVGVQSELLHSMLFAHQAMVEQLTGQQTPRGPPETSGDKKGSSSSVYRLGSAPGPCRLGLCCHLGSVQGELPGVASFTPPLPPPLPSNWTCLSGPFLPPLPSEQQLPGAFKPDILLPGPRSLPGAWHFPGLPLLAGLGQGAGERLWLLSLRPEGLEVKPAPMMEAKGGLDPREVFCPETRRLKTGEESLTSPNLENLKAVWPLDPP
The gist of the method:
as §1

In experiment [11] the target is ETV6 (Homo sapiens, UniProt P41212 1-452). The gist of the method:
as §1

Chain of ETV6 (P41212 whole entry): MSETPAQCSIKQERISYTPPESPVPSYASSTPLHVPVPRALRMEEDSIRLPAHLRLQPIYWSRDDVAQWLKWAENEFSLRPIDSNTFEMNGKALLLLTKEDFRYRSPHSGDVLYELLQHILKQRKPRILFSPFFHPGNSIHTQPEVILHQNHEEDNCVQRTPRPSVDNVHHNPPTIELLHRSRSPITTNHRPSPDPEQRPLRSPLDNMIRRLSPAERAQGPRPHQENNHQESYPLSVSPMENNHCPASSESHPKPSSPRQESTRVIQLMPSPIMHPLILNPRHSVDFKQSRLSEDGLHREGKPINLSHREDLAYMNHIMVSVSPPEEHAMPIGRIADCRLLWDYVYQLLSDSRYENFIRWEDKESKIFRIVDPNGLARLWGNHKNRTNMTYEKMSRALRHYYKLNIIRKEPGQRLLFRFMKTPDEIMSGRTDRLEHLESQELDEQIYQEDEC
Chain of ELF1 (P32519 whole entry): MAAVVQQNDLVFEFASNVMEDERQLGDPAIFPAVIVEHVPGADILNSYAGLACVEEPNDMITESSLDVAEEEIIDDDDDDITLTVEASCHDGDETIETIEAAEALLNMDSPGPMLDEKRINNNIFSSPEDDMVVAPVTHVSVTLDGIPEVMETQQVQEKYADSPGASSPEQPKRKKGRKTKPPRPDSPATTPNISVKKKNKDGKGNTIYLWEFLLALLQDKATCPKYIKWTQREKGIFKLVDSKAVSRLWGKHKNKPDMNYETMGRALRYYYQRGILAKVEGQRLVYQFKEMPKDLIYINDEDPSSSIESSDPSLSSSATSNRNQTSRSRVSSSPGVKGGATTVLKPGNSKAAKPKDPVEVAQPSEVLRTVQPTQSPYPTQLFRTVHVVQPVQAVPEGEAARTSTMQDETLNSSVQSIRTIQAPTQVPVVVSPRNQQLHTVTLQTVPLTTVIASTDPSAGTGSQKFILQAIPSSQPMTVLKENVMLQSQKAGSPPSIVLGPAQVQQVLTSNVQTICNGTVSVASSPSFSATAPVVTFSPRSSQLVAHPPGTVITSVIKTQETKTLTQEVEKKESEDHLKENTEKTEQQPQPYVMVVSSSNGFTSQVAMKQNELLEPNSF
Chain of ELF4 (Q99607 whole entry): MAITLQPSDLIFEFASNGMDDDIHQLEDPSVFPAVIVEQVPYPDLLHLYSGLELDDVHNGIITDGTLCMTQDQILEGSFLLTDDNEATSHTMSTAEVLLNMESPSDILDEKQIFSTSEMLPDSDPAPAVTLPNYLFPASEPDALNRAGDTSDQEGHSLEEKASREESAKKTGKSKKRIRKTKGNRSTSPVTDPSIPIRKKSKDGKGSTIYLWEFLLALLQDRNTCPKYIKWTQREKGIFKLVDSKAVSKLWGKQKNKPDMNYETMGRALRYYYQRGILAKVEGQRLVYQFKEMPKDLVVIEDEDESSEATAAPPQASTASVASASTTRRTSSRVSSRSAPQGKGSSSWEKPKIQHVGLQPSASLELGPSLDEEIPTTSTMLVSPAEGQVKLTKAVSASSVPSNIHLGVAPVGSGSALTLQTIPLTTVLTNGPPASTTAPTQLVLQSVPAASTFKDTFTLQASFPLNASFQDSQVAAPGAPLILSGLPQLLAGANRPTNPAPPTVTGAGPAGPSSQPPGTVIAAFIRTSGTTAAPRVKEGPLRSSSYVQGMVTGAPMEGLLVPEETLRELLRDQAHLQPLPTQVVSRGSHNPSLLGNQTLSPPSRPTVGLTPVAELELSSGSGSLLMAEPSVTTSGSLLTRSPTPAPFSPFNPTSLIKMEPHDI

CCATGG: the binding signal in [1] was 1.08 fold enrichment (6-mer frequency, TF over GST control); in [2], 1.05 fold enrichment (6-mer frequency, TF over GST control); in experiment [3], 1.08 fold enrichment (6-mer frequency, TF over GST control); in experiment [4], 1 fold enrichment (6-mer frequency, TF over GST control); in [5] it was 1.06 fold enrichment (6-mer frequency, TF over GST control); in [6], 1.05 fold enrichment (6-mer frequency, TF over GST control). Further, the binding signal was 1.06 fold enrichment (6-mer frequency, TF over GST control) in experiment [7]; 1.06 fold enrichment (6-mer frequency, TF over GST control) in experiment [8]; 1.05 fold enrichment (6-mer frequency, TF over GST control) in [9]; 1.02 fold enrichment (6-mer frequency, TF over GST control) in experiment [10]; 1.03 fold enrichment (6-mer frequency, TF over GST control) in experiment [11].
